Inconclusive results are not listed. The source made the active and inactive calls. How the source made its calls, unless noted: active means hit-call score of the fitted dose curve at least 0.9, where 1 is the maximum; inactive means score below 0.9.

The nature of assay [1]: ATG_NFI_CIS: Attagene CIS-FACTORIAL HepG2 Assay for human Nuclear Factor I (NFI) (AID 2282989). The conditions noted are these: HepG2 cis-regulatory reporter, NFI response element transcription; actives raise or lower the signal. Summed up:
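After transient transfection of HepG2 with cis-promoter reporter constructs and 24 h dosing, RNA is reverse-transcribed, amplified, 6-FAM end-labelled and HpaI-digested before capillary analysis. Bidirectional curve fitting against DMSO.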

Assay [2] concerns the target Myc proto-oncogene protein (Homo sapiens) (UniProt P01106). In words: ATG_Myc_CIS: Attagene CIS-FACTORIAL HepG2 Assay for human Myelocytomatosis (Myc) Proto-Oncogene Transcription Factor (AID 2282990). The conditions noted are these: HepG2, Attagene cis-reporter transcription factor activity; actives raise or lower the signal. Summed up:
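Fluorescence intensity of reporter-specific cDNA fragments, separated by capillary electrophoresis, gives the signal. Transfected HepG2 cells carrying cis-promoter reporter constructs are incubated with compound for 24 h; DMSO serves as baseline.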

Assay [3] can be described thus: ATG_NF_kB_CIS: Attagene CIS-FACTORIAL HepG2 Assay for human Nuclear Factor Kappa B (NF-kB) (AID 2282991). The conditions noted are these: HepG2 Attagene cis-factorial NF-kB reporter mRNA; actives raise or lower the signal. Summed up:
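After 24 h compound incubation, transfected HepG2 cells yield total RNA; reporter cDNA is PCR-amplified, end-labelled with 6-FAM, HpaI-digested and analysed on a genetic analyser. Endogenous factor activity, DMSO-referenced bidirectional fit.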

Assay [4] can be described thus: ATG_NRF2_ARE_CIS: Attagene CIS-FACTORIAL HepG2 Assay for human Nuclear Factor Erythroid 2 Related Factor 2 (NFR2) response to Antioxidant Response Elements (ARE) (AID 2282992). As to conditions: HepG2 Attagene ARE/NRF2 reporter, transcription factor activity; actives raise or lower the signal. Summed up: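 Cis-factorial assay: transfected HepG2 reporter library, 24 h dosing, mRNA readout via RT-PCR/CE; DMSO-referenced bidirectional analysis.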

A short description of assay [5]: ATG_Oct_MLP_CIS: Attagene CIS-FACTORIAL HepG2 Assay for human Octamer-Binding Transcription Factor (Oct) (AID 2282993). As to conditions: HepG2 Attagene cis-factorial Oct reporter, mRNA; actives raise or lower the signal. The method, boiled down: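 Cells of the HepG2 line express promoter-controlled reporter sequences whose mRNA levels, after 24 h treatment, are measured by RT-PCR and capillary electrophoresis. Increases and decreases are scored relative to DMSO.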

In assay [6] the target is Cellular tumor antigen p53 (Homo sapiens) (UniProt P04637). In words: ATG_p53_CIS: Attagene CIS-FACTORIAL HepG2 Assay for human p53 Transcription Factor (AID 2282994). As to conditions: HepG2 p53 cis-element reporter, Attagene mRNA; actives raise or lower the signal. The method, boiled down:
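Using HepG2 hepatoma cells carrying cis-acting multiplexed reporters, mRNA induction is detected after a 24 h exposure. Gain- and loss-of-signal responses are fitted relative to DMSO-treated cells.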

The nature of assay [7]: BSK_3C_TissueFactor: BioMAP Diversity Plus: 3C Assay for Tissue Factor Biomarker Activity (AID 2282997). The conditions noted are these: BioMAP 3C HUVEC, tissue factor biomarker readout; actives raise or lower the signal. Summed up: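 Primary human umbilical vein endothelial cells in the 3C system were exposed to test chemical for 24 h, then Tissue Factor measured by ELISA. Activity was fitted bidirectionally against DMSO as negative control and baseline.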

Assay [8] can be described thus: BSK_3C_uPAR: BioMAP Diversity Plus: 3C Assay for Urokinase-type plasminogen activator receptor (uPAR) Biomarker Activity (AID 2282998). The conditions noted are these: BioMAP 3C HUVEC, uPAR biomarker ELISA; actives raise or lower the signal. The method, boiled down:
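Endothelial primary cells of human umbilical vein origin received test chemical; 24 h later uPAR was assayed by ELISA. Fitting was bidirectional, DMSO as negative control.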
On the technique in general: In an ELISA, binding on a coated surface is turned into a signal by an enzyme label.

Assay [9] is described as follows: BSK_3C_VCAM1: BioMAP Diversity Plus: 3C Assay for Vascular cell adhesion molecule 1 (VCAM1) Biomarker Activity (AID 2282999). The conditions noted are these: BioMAP 3C HUVEC, VCAM1 ELISA, cytokine-stimulated; actives raise or lower the signal. The method, boiled down: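 Human umbilical vein endothelial cells (3C system), biomarker read by ELISA 24 h after dosing; bidirectional fit against DMSO baseline. Cytotoxicity tracked by SRB total-protein staining in parallel cultures at biomarker time.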

Assay [10] is described as follows: BSK_4H_Eotaxin3: BioMAP Diversity Plus: 4H Assay for Eotaxin 3 Biomarker Activity (AID 2283000).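 On outcome: CCL26 protein level quantified by ELISA in parallel with SRB cytotoxicity check.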 As to conditions: primary human endothelial cells (HUVEC); actives raise or lower the signal. Summed up: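 HUVEC, 24 h post-dose, ELISA for Eotaxin-3/CCL26. Gain or loss of signal fitted bidirectionally vs DMSO baseline.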
Read-out in assay [11]: Intercellular Adhesion Molecule 1 (ICAM1), ICAM1 (gene 3383)
In words: BSK_3C_ICAM1: BioMAP Diversity Plus: 3C Assay for Intercellular Adhesion Molecule 1 (ICAM1) Biomarker Activity (AID 2283003). As to conditions: primary human endothelial cells (HUVEC); actives raise or lower the signal. The method, boiled down:
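Primary human umbilical vein endothelial cells in the BioMAP 3C system were exposed to chemicals for 24 h, then ICAM-1 was quantified by ELISA. Activity was fitted bidirectionally against the DMSO negative control baseline.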

The target of assay [12] is Retinoic acid receptor alpha (Homo sapiens) (UniProt P10276). In words: ATG_RARa_TRANS: Attagene TRANS-FACTORIAL HepG2 Assay for human Retinoic Acid Receptor alpha (RARa) (AID 2283005; active means hit-call score of the fitted dose curve at least 0.9, where 1 is the maximum). Summed up: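 HepG2 transiently transfected with multiplex GAL4-UAS reporter units including a human RARa–GAL4 chimera; 24 h compound exposure. Reporter mRNA quantified by RT-PCR, 6-FAM labeling and capillary electrophoresis; gain of signal versus DMSO.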
Chain of Retinoic acid receptor alpha (Homo sapiens) (P10276 whole entry, looked up, the tested form may be a part): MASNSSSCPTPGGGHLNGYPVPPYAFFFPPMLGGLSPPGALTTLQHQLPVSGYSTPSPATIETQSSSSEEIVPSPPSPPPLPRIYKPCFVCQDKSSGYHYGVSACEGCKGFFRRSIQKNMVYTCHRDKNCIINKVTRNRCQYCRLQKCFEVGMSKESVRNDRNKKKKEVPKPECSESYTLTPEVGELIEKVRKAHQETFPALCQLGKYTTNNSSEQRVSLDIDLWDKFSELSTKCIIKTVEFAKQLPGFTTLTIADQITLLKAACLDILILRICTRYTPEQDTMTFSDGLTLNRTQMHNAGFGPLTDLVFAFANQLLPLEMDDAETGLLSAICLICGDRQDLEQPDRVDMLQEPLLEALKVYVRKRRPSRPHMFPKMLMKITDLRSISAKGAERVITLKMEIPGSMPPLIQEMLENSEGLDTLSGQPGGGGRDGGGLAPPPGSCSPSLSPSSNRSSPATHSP

Assay [13] can be described thus: BSK_3C_Proliferation: Cell Proliferation Assessment in the BioMAP Diversity Plus: 3C Assay (AID 2283006).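 On AC50: potency may reflect either rise or fall in cell number versus DMSO.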 The conditions noted are these: primary human endothelial cells (HUVEC). The method, boiled down:
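Human umbilical vein endothelial cells were grown sub-confluent and exposed to chemical for 48 h, then fixed with 10% TCA and stained with 0.1% sulforhodamine B; absorbance at 560 nm gave relative cell number, fitted bidirectionally against DMSO baseline.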

The target of assay [14] is Peroxisome proliferator-activated receptor gamma (Homo sapiens) (UniProt P37231). Kind of assay: ATG_PPARg_TRANS: Attagene TRANS-FACTORIAL HepG2 Assay for human Peroxisome Proliferator-activated Receptor-gamma (PPARg) (AID 2283007; active means hit-call score of the fitted dose curve at least 0.9, where 1 is the maximum). Summed up:
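Liver-derived HepG2 cells expressing an exogenous NR-Gal4 chimera alongside GAL4-UAS reporter genes; 24 h exposure. Fluorescence of reporter RT-PCR products, separated by capillary electrophoresis, gives mRNA induction relative to DMSO.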

Assay [15] concerns the target Nuclear receptor subfamily 1 group I member 2 (Homo sapiens) (UniProt O75469). Kind of assay: ATG_PXR_TRANS: Attagene TRANS-FACTORIAL HepG2 Assay for human Pregnane X Receptor (PXR) (AID 2283008; active means hit-call score of the fitted dose curve at least 0.9, where 1 is the maximum). The method, boiled down: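 Fluorescence intensity of FAM-labelled, HpaI-digested reporter amplicons, separated by capillary electrophoresis, quantifies induction. HepG2 cells with PXR-Gal4 trans-reporter system were exposed 24 h; DMSO defines baseline.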

Assay [16] deals with human Retinoic Acid Receptor gamma (RARg), RARG (gene 5916) (UniProt P13631). Kind of assay: ATG_RARg_TRANS: Attagene TRANS-FACTORIAL HepG2 Assay for human Retinoic Acid Receptor gamma (RARg) (AID 2283009; active means hit-call score of the fitted dose curve at least 0.9, where 1 is the maximum). The method, boiled down: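 HepG2 cells transiently transfected with multiplexed reporter units expressing chimeric RARg-GAL4 and GAL4-UAS-driven reporters; 24 h compound exposure. Reporter mRNA quantified by RT-PCR with fluorescent labelling and capillary electrophoresis; gain-of-signal fitted relative to DMSO baseline.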
Chain of human Retinoic Acid Receptor gamma (RARg), RARG (gene 5916) (P13631 whole entry, looked up, the tested form may be a part): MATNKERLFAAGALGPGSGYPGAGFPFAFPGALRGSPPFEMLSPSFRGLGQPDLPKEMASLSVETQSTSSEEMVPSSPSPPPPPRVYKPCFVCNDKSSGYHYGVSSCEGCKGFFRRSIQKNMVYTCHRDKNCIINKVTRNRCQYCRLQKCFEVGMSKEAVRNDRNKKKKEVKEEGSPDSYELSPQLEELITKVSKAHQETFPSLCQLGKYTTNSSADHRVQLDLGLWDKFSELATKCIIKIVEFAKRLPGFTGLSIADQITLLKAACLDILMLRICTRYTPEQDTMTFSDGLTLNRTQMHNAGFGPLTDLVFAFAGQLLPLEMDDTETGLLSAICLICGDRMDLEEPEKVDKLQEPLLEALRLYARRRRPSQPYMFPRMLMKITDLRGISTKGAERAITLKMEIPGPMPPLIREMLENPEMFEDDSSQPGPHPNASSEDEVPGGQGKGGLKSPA

Assay [17] addresses human RAR-related Orphan Receptor beta (RORb), RORB (gene 6096) (UniProt Q92753). In words: ATG_RORb_TRANS: Attagene TRANS-FACTORIAL HepG2 Assay for human RAR-related Orphan Receptor beta (RORb) (AID 2283010; active means hit-call score of the fitted dose curve at least 0.9, where 1 is the maximum). Summed up:
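HepG2 cells were transiently transfected with multiplexed GAL4-UAS reporter units expressing chimeric nuclear receptor–GAL4 proteins, then dosed for 24 h. Reporter mRNA was quantified by RT-PCR with fluorescent labelling and capillary electrophoresis; gain of signal was fitted relative to DMSO.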

Assay [18] addresses human Peroxisome Proliferator-activated Receptor alpha (PPARa), PPARA (gene 5465) (UniProt Q07869). Kind of assay: ATG_PPARa_TRANS: Attagene TRANS-FACTORIAL HepG2 Assay for human Peroxisome Proliferator-activated Receptor alpha (PPARa) (AID 2283001; active means hit-call score of the fitted dose curve at least 0.9, where 1 is the maximum;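 on AC50: potency for gain of reporter signal over DMSO so agonist or activator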). Summed up: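 Measures transcriptional activity of an exogenous chimeric PPARa-Gal4 protein in transiently transfected HepG2 cells after 24 h dosing. Reporter mRNA quantified via RT-PCR and capillary electrophoresis; DMSO served as negative control.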

Assay [19] deals with human Retinoic Acid Receptor beta (RARb), RARB (gene 5915) (UniProt P10826). Kind of assay: ATG_RARb_TRANS: Attagene TRANS-FACTORIAL HepG2 Assay for human Retinoic Acid Receptor beta (AID 2283004; active means hit-call score of the fitted dose curve at least 0.9, where 1 is the maximum). The method, boiled down:
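HepG2 cells transiently transfected with multiplexed GAL4-UAS reporter units expressing chimeric NR–Gal4 fusions; 24 h compound exposure. Reporter mRNA quantified by RT-PCR, 6-FAM labelling, HpaI digestion and capillary electrophoresis; gain-of-signal fitted against DMSO baseline.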

Assay [20] concerns the target human Peroxisome Proliferator-activated Receptor delta (PPARd), PPARD (gene 5467) (UniProt Q03181). Kind of assay: ATG_PPARd_TRANS: Attagene TRANS-FACTORIAL HepG2 Assay for human Peroxisome Proliferator-activated Receptor delta (PPARd) (AID 2283002; active means hit-call score of the fitted dose curve at least 0.9, where 1 is the maximum). The method, boiled down:
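Fluorescence from capillary electrophoresis of labelled RT-PCR reporter fragments gives the signal; DMSO sets baseline. Cells: HepG2 transiently carrying GAL4-UAS reporter units plus chimeric nuclear receptor-Gal4 proteins, exposed to chemicals for 24 h.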

Chain of Myc proto-oncogene protein (Homo sapiens) (P01106 whole entry, looked up, the tested form may be a part): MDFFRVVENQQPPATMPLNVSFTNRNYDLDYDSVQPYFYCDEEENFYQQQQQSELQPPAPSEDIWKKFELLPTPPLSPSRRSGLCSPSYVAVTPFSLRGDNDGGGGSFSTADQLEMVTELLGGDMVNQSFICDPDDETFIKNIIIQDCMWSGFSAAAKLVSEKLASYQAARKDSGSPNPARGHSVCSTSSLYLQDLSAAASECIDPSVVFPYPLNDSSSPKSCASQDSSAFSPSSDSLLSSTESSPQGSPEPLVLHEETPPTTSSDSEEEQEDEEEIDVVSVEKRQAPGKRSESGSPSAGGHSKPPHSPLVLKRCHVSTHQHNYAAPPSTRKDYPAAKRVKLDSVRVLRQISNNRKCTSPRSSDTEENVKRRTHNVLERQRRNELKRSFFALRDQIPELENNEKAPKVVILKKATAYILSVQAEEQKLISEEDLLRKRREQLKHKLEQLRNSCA
Chain of Peroxisome proliferator-activated receptor gamma (Homo sapiens) (P37231 whole entry, looked up, the tested form may be a part): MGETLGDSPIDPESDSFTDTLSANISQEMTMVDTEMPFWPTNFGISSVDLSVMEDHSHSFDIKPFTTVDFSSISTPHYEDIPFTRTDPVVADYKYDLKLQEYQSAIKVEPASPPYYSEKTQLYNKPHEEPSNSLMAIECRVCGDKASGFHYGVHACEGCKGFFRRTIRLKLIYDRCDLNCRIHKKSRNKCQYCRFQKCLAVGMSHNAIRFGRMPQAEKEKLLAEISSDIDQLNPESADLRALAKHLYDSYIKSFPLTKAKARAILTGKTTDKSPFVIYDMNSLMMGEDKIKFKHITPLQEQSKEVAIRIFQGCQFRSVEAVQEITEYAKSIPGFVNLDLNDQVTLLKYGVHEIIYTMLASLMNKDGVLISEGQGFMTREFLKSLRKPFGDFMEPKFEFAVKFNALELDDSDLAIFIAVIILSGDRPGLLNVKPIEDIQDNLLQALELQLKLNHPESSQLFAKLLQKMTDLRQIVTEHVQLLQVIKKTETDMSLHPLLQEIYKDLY
Chain of Nuclear receptor subfamily 1 group I member 2 (Homo sapiens) (O75469 whole entry, looked up, the tested form may be a part): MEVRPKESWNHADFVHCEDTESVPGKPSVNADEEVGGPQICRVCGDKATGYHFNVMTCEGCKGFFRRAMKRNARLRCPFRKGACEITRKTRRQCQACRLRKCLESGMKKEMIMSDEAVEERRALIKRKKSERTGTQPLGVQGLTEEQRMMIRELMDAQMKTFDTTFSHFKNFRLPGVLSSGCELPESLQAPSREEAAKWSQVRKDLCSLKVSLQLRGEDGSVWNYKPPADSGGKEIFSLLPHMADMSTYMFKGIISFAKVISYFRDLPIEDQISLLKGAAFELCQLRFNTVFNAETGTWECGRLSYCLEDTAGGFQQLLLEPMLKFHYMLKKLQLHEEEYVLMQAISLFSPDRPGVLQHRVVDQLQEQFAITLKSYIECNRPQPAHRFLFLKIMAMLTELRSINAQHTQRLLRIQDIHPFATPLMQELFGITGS
Chain of Cellular tumor antigen p53 (Homo sapiens) (P04637 whole entry, looked up): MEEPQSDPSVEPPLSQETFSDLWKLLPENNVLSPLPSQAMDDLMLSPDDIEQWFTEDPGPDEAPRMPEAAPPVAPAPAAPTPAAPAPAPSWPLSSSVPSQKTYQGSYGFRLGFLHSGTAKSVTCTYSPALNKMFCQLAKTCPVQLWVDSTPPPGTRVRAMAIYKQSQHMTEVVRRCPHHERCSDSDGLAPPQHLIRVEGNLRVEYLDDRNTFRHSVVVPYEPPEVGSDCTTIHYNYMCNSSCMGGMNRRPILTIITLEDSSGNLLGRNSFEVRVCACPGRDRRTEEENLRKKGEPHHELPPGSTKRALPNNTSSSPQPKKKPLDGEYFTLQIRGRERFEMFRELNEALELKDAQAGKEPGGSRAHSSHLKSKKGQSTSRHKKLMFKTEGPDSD
Chain of human Retinoic Acid Receptor beta (RARb), RARB (gene 5915) (P10826 whole entry, looked up, the tested form may be a part): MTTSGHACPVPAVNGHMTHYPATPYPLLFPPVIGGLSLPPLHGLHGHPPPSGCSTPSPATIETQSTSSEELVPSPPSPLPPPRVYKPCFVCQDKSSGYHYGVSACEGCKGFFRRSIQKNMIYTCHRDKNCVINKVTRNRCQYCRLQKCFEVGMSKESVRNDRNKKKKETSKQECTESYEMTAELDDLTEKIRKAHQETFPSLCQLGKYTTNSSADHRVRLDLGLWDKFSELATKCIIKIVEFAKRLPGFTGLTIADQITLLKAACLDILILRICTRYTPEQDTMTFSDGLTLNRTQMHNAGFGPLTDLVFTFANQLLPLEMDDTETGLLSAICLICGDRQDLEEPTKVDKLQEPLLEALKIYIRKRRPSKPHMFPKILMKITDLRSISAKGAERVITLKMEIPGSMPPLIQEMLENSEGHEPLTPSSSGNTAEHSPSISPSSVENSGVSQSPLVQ
Chain of human Peroxisome Proliferator-activated Receptor delta (PPARd), PPARD (gene 5467) (Q03181 whole entry, looked up, the tested form may be a part): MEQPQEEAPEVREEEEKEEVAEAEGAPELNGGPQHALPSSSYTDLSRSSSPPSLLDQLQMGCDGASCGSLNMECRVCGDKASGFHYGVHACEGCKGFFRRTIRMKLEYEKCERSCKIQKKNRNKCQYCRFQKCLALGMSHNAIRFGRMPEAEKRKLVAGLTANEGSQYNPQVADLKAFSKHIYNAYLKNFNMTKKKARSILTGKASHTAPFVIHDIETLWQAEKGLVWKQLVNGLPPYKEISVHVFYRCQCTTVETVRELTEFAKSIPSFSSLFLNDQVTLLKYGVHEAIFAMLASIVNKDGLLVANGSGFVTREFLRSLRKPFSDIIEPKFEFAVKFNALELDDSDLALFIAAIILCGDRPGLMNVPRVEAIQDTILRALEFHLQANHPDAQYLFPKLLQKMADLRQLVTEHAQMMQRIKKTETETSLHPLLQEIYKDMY
Chain of human Peroxisome Proliferator-activated Receptor alpha (PPARa), PPARA (gene 5465) (Q07869 whole entry, looked up, the tested form may be a part): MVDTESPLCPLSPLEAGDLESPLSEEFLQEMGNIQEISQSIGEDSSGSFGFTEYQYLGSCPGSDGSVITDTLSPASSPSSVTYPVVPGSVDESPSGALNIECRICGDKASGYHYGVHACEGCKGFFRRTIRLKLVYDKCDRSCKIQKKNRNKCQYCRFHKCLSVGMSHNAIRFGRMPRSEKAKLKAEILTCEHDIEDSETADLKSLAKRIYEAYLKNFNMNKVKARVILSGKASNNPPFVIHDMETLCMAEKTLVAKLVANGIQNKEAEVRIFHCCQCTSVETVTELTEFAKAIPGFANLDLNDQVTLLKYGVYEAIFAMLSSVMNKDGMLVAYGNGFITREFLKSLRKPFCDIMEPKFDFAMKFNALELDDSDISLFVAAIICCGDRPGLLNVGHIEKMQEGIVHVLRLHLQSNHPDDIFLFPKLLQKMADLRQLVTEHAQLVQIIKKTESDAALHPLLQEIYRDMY
Chain of human RAR-related Orphan Receptor beta (RORb), RORB (gene 6096) (Q92753 whole entry, looked up, the tested form may be a part): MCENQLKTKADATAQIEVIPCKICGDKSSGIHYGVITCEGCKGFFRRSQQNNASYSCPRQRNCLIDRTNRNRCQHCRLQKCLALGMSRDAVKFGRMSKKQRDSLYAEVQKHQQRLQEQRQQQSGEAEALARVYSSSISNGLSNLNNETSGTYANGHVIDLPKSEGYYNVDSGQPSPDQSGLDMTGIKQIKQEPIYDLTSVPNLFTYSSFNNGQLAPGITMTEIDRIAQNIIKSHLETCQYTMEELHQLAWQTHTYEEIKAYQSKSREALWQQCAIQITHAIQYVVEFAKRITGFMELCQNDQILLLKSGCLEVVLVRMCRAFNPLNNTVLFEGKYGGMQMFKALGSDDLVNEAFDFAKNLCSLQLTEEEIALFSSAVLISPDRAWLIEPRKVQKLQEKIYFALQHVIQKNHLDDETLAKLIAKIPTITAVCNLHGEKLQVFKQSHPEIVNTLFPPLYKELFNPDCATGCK

Regarding `C1=CC2C3C=CC(C3)C2C1` (stereo unspecified), the call in [1], in [2], in assay [3], in [4], in [5] and in [6] was inactive. Besides, the outcome in [7], in assay [8], in [9], in assay [10], in assay [11] and in [12] was inactive. The result in assay [13], in assay [14], in assay [15], in assay [16] and in [17] was inactive.

A word on the AC50: it is the concentration giving half of the maximal activity seen. As to `Oc1c(Cl)cc(Cl)c(Cl)c1Cc1c(O)c(Cl)cc(Cl)c1Cl`, the molecule was called inactive in [1], in [3], in assay [19], in assay [12] and in assay [16]. The AC50 in assay [2] is 4.41 µM (active); in assay [4], 3.04 µM (active); in [5] it was 1.3 µM (active); in assay [6], 11.1 µM (active); in assay [7], 18.5 µM (active); in [8] it was 1.23 µM (active). Besides, the AC50 in [9] is 20 µM (active); in assay [10], 10.8 µM (active); in assay [18] it was 11.1 µM (active); in assay [11], 27.1 µM (active); in [13], 2.22 µM (active); in assay [15], 5.79 µM (active).

`Clc1cc(Cl)c(-c2c(Cl)c(Cl)cc(Cl)c2Cl)cc1Cl`: the call in assay [1], in assay [2], in assay [3], in assay [5], in [6] and in assay [20] was inactive. In addition, the outcome in assay [11] and in assay [14] was inactive. Also, the AC50 in assay [4] is 26.7 µM (active); in [7] it was 10 µM (active); in assay [8], 17.1 µM (active); in assay [9], 12.9 µM (active); in assay [10], 12.5 µM (active); in assay [13], 16.7 µM (active). In addition, in assay [15], the AC50 was 4.6 µM (active).

In the case of `NC(=S)NNC(N)=S`, the molecule was classed as inactive in assay [1], in assay [2], in assay [3], in [4], in assay [5] and in [6]. Further, the molecule was called inactive in assay [18], in assay [20], in [19], in assay [12], in [14] and in assay [15].

Values taken from PubChem BioAssay (EPA / NIEHS).
